From PubChem BioAssay
KB-V1 cytotox = kills drug-selected multidrug resistant KB-V1 cells; KB-V1 MDR cells viability, CellTiter-Glo, 72 h; Potency, µM (titrated, usually from 46.1 µM), actives largely listed as cytotoxic; 3.4% of 400,000 active; AID 1347076; note: nearly all actives have a fitted effect of over 60% in size
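KB-V1 MDR subline cells in DMEM (phenol-red free, 10% FBS) exposed to compounds in qHTS concentration series for 72 h at 37 degrees C. Viability read by CellTiter-Glo luminescence; concentration-effect curves fitted after normalization and correction.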
D3 antag = D3 dopamine receptor (human) antagonism | max response, negative = inhibition, % | P35462 | 2.5% of 360,000 active | D3R cells, DiscoveRx beta-arrestin luminescence, antagonist mode; active compounds read low; in the data active = max response below about -50%; inconclusive = no clear call, values can overlap the other calls
Target sequence (P35462 whole entry, looked up): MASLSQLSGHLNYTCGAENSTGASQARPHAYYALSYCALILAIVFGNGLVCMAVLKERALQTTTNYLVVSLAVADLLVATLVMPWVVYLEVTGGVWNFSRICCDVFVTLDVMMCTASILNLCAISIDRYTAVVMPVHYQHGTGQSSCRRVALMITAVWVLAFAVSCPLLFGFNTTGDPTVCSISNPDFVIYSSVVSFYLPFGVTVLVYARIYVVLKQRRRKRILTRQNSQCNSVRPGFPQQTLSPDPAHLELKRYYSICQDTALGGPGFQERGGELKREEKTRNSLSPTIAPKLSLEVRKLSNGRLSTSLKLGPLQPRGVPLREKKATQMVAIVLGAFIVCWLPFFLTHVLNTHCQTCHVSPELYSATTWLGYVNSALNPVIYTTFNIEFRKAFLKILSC
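Cells plated overnight at 1500 cells/well, then exposed to library compounds with dopamine controls for 90 minutes at 37 degrees C. DiscoveRx reagent added for 30–60 minutes at room temperature; luminescence read, quantitative HTS format.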
SW480 rereplic = induces DNA re-replication in SW480 colon adenocarcinoma cells; SW480 DNA re-replication, Hoechst DNA content imaging, 48 h; Potency, µM (highest dose often 46.1 µM), actives largely listed as activators; 1.8% of 340,000 active; AID 624297; note: nearly all actives have a fitted effect of over 55% in size
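SW480 cells exposed to compounds for 48 hr at 37 C, 5% CO2, then Hoechst-stained 40 min. Nuclear DNA content imaged by fluorescence scanning (405 nm excitation, 500-530 nm emission); re-replication scored as increased high-intensity nuclei.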
DRD3 agonist = D3 dopamine receptor (human) agonism. P35462. D3R DiscoveRx beta-arrestin cells, luminescence, 90 min. max activation, %. 0.58% of 410,000 active; in the data active = max activation above about 30%
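Agonist mode: compounds and dopamine controls were applied to plated cells for 90 min at 37 degrees C after an overnight attachment at 1500 cells/well. Luminescent read-out followed 30 - 60 minutes at room temperature with DiscoveRx detection reagent.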
MCF10A rereplic = inducers of DNA re-replication in MCF 10A breast cells | Potency, µM (titrated, usually from 46.1 µM), most hits filed as activators | 2.9% of 350,000 active | MCF 10A DNA re-replication, Hoechst nuclear intensity, 48 h; note: nearly all actives have a fitted effect of over 50% in size
KB-3-1 tox = KB-3-1 parental cell cytotoxicity; 1.4% of 400,000 active; Potency, µM (titrated, usually from 46.1 µM), actives largely listed as cytotoxic; KB-3-1 viability, CellTiter-Glo ATP luminescence, 72 h; AID 1347075; note: nearly all actives have a fitted effect of over 60% in size
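Cytotoxicity measured as CellTiter-Glo luminescence after 72 h at 37 C. Compound titrations were pinned onto drug-naive KB-3-1 parental adenocarcinoma cells grown in DMEM with 10% FBS, and normalized data fitted to concentration-response curves.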
Hits are given with their value; ! = not active in a repeat; [ ] = dose if it differs, or a comment. A selection: hits, their analogues and other compounds. The true share with any hit is near 8.9%. Unless noted, calls come from the whole dose curve; as a rule, active = well fitted curve in the direction sought with a large enough effect; inconclusive = small, poorly fitted or top-dose-only effect, or another doubt; inactive = no such curve, though single readings can be large; an effect the other way counts as inactive or inconclusive.

What do the screens show for `CCCCN(C)S(=O)(=O)c1ccc(C(=O)Nc2nnc(CSC)o2)cc1`?
KB-V1 cytotox: inconclusive; D3 antag: -98; SW480 rereplic: inconclusive; DRD3 agonist: inactive; MCF10A rereplic: inactive; KB-3-1 tox: inconclusive

How did CC(=O)c1c(C)[nH]c(C(=O)OCC(=O)Nc2cccnc2Cl)c1C do in these assays?
KB-V1 cytotox: inconclusive; D3 antag: inactive; SW480 rereplic: inactive; DRD3 agonist: inactive; MCF10A rereplic: inactive; KB-3-1 tox: inconclusive

How did O=C(CSc1nnc(SCc2cccc3ccccc23)s1)c1ccc2c(c1)OCO2 do in these assays?
KB-V1 cytotox: 18.4µM; D3 antag: inactive; SW480 rereplic: inactive; DRD3 agonist: inactive; MCF10A rereplic: inactive; KB-3-1 tox: inactive

Results for COc1ccc(S(=O)(=O)N2c3ccccc3OCC2C(C)(C)C)cc1 (configuration not stated) ?
KB-V1 cytotox: inactive; D3 antag: inactive; SW480 rereplic: inactive; DRD3 agonist: inactive; MCF10A rereplic: inactive; KB-3-1 tox: inactive

What do the screens show for `O=C(Nc1cccc(N=Cc2cc(Cl)cc(Br)c2O)c1)c1ccco1`?
KB-V1 cytotox: inconclusive; D3 antag: -75; SW480 rereplic: inactive; DRD3 agonist: inactive; MCF10A rereplic: inconclusive; KB-3-1 tox: inactive

Results for O=C(Cn1c(=O)n(Cc2ccco2)c(=O)c2ccccc21)Nc1cccc(F)c1 ?
KB-V1 cytotox: inactive; DRD3 agonist: inactive; KB-3-1 tox: inactive

What do the screens show for `COc1ccc(/C=C\c2onc(C)c2S(=O)(=O)N2CCC(C(=O)Nc3ccc(Cl)cc3)CC2)cc1`?
DRD3 agonist: inactive

How did Cc1ccc(S(=O)(=O)N2CCN(c3ccc([N+](=O)[O-])c4cccnc34)CC2)cc1 do in these assays?
KB-V1 cytotox: inconclusive; D3 antag: inactive; SW480 rereplic: inactive; DRD3 agonist: inactive; MCF10A rereplic: inconclusive; KB-3-1 tox: inactive

Results for Cc1cc2c(n1-c1ccc(Cl)cc1)CC(C)(C)CC2=O ?
KB-V1 cytotox: 13µM; D3 antag: inactive; SW480 rereplic: inactive; DRD3 agonist: inactive; MCF10A rereplic: inactive; KB-3-1 tox: inactive

What do the screens show for `COc1cc(/C=C/C(=O)O)ccc1OS(=O)(=O)c1ccc(C)cc1`?
KB-V1 cytotox: inactive; D3 antag: inactive; SW480 rereplic: inactive; DRD3 agonist: inactive; MCF10A rereplic: inactive; KB-3-1 tox: inactive

How did COc1ccc(NS(=O)(=O)c2cccc(C(=O)N/N=C/c3c(F)c(F)c(F)c(F)c3F)c2)cc1 do in these assays?
KB-V1 cytotox: inactive; D3 antag: inactive; SW480 rereplic: inconclusive; DRD3 agonist: inactive; MCF10A rereplic: 18µM; KB-3-1 tox: inactive

Results for Nc1c(C(=O)Nc2cccc(Cl)c2Cl)sc2nc(-c3cccnc3)ccc12 ?
KB-V1 cytotox: inactive; D3 antag: inactive; SW480 rereplic: 9.2µM; DRD3 agonist: inactive; MCF10A rereplic: 5.17µM; KB-3-1 tox: inactive

How did CC(C)CN(CCNC(=O)c1cn(C)c2ccc(S(=O)(=O)N3CCCCCC3)cc2c1=O)CC(C)C do in these assays?
KB-V1 cytotox: inactive; DRD3 agonist: inactive; KB-3-1 tox: inactive

Results for O=S(=O)(c1cccs1)N1CCN(c2ncccn2)CC1 ?
KB-V1 cytotox: inconclusive; D3 antag: inactive; SW480 rereplic: inactive; DRD3 agonist: inactive; MCF10A rereplic: inactive; KB-3-1 tox: inactive

How did COc1cccc(C(=O)/C=C/Nc2ccc(NC(C)=O)cc2)c1 do in these assays?
KB-V1 cytotox: inactive; D3 antag: inactive; SW480 rereplic: inactive; DRD3 agonist: inactive; MCF10A rereplic: inconclusive; KB-3-1 tox: inactive

Results for COCCn1c(SCc2nc3ccccc3c(=O)[nH]2)nc2ccccc2c1=O ?
KB-V1 cytotox: inconclusive; D3 antag: inactive; SW480 rereplic: inactive; DRD3 agonist: inactive; MCF10A rereplic: inactive; KB-3-1 tox: inactive

How did COc1ccc(Cn2nnnc2CN2CCC(O)(c3ccc(F)cc3)CC2)cc1 do in these assays?
KB-V1 cytotox: inconclusive; D3 antag: inactive; SW480 rereplic: inactive; DRD3 agonist: inactive; MCF10A rereplic: inactive; KB-3-1 tox: inactive

Results for O=C(O)CCCN1C(=O)/C(=C\C(Cl)=C\c2ccccc2)SC1=S ?
KB-V1 cytotox: inconclusive; D3 antag: inconclusive; SW480 rereplic: 3.3µM; DRD3 agonist: inactive; MCF10A rereplic: inconclusive; KB-3-1 tox: inconclusive

What do the screens show for `CCN1C(=O)c2cccc3c(NC(=O)c4cccc(N5C(=O)CCC5=O)c4)ccc1c23`?
KB-V1 cytotox: inactive; D3 antag: inactive; SW480 rereplic: inactive; DRD3 agonist: inactive; MCF10A rereplic: inactive; KB-3-1 tox: inactive

Results for O=C(Nc1cccc(-c2cccc(F)c2)c1)C1CCN(Cc2ccc(CO)o2)CC1 ?
KB-V1 cytotox: inactive; D3 antag: inactive; SW480 rereplic: 16.4µM; DRD3 agonist: inactive; MCF10A rereplic: inactive; KB-3-1 tox: inconclusive

Results for O=C(OCCN1CCCCC1)c1cc2ccccc2o1 ?
KB-V1 cytotox: inactive; D3 antag: -66; SW480 rereplic: inactive; DRD3 agonist: inactive; MCF10A rereplic: inactive; KB-3-1 tox: inactive

How did COC(=O)/C=C1\SC(=Nc2ccc(OC)cc2)NC1=O do in these assays?
KB-V1 cytotox: inactive; D3 antag: inactive; SW480 rereplic: inactive; DRD3 agonist: inactive; MCF10A rereplic: 3.7µM; KB-3-1 tox: inactive

How did Nc1cc(N2CCCC2)ccc1[N+](=O)[O-] do in these assays?
KB-V1 cytotox: inactive; D3 antag: inactive; SW480 rereplic: inactive; DRD3 agonist: inactive; MCF10A rereplic: inactive; KB-3-1 tox: inactive

Results for O=c1[nH]c(CSc2nnc(NCCCN3CCOCC3)s2)nc2cc(Cl)ccc12 ?
KB-V1 cytotox: inactive; D3 antag: -63.1; SW480 rereplic: inactive; DRD3 agonist: inactive; MCF10A rereplic: inactive; KB-3-1 tox: inactive

What do the screens show for `CCOC(=O)c1c(C)oc2ncnc(Nc3cc(Cl)ccc3OC)c12`?
KB-V1 cytotox: inactive; DRD3 agonist: inactive; KB-3-1 tox: inactive

How did CCCCNC(=O)C1(C)CCC(=O)N1CCCn1ccnc1 (configuration not stated) do in these assays?
KB-V1 cytotox: inactive; D3 antag: inactive; DRD3 agonist: inactive; KB-3-1 tox: inactive

How did NN1C(=O)NC(c2ccccc2)(c2ccccc2)C1=O do in these assays?
KB-V1 cytotox: inactive; D3 antag: inactive; SW480 rereplic: inactive; DRD3 agonist: inactive; MCF10A rereplic: 0.73µM; KB-3-1 tox: inactive

Results for O=C(CN1CCN(c2ncc(C(F)(F)F)cc2Cl)CC1)N1CCN(c2ncc(C(F)(F)F)cc2Cl)CC1 ?
KB-V1 cytotox: inactive; D3 antag: -61; SW480 rereplic: inconclusive; DRD3 agonist: inactive; MCF10A rereplic: inconclusive; KB-3-1 tox: inconclusive

What do the screens show for `COc1cccc(OCC(=O)Nc2nnc3n2CCS3)c1`?
KB-V1 cytotox: inactive; DRD3 agonist: inactive; KB-3-1 tox: inactive

How did CC(=O)c1ccc(N/N=C(/C(N)=O)C2=NC(C)(C)Cc3ccccc32)cc1 do in these assays?
KB-V1 cytotox: 12µM; D3 antag: inactive; SW480 rereplic: inconclusive; DRD3 agonist: inactive; MCF10A rereplic: inconclusive; KB-3-1 tox: inactive
